Assay results as given in PubChem BioAssay (Tox21).
The source made the active and inactive calls. The call rests on the fitted dose curve. Residues, ends and D or L forms follow the SMILES beside them.

The compounds below were run against Thyrotropin-releasing hormone receptor (Homo sapiens) (UniProt P34981) (assay: qHTS assay to identify small molecule agonists of the thyrotropin-releasing hormone receptor (TRHR) signaling pathway (AID 1346891;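 further: HEK293 cells expressing TRHR with calcium dye readout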)). Conditions: TRHR-HEK293 calcium fluorescence, agonist mode; series mostly up to 57.6 µM.
Thyrotropin-releasing hormone receptor (Homo sapiens), sequence (P34981 whole entry, looked up): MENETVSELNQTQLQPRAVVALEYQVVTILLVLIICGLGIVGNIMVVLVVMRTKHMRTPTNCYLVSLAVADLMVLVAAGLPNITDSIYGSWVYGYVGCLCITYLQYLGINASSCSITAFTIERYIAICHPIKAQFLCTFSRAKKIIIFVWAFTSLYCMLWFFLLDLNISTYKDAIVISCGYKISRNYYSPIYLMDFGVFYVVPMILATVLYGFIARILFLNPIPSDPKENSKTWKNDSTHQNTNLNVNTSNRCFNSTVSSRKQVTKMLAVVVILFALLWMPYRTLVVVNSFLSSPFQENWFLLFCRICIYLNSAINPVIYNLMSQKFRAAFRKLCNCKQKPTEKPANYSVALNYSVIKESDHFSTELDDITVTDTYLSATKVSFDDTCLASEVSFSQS
Text: National Center for Advancing Translational Sciences [NCATS] NIH Chemical Genomics Center [NCGC] U.S. Environmental Protection Agency [EPA] National Institutes of Environmental Health Sciences [NIEHS] National Toxicology Program [NTP] Assay overview: Thyrotropin-releasing hormone (TRH) receptor (TRHR) is a G-protein-coupled receptor which binds the tripeptide thyrotropin releasing hormone. TRHR is found in the brain and, when bound by TRH, acts (through phospholipase C) to increase intracellular inositol trisphosphate. It plays a crucial role in the anterior pituitary where it controls the synthesis and secretion of thyroid stimulating hormone and prolactin. The TRHR-Hek293 assay is a cell-based assay, and it has the potential to screen G protein-coupled receptors. A compound/drug can either activate (agonist) or suppress (antagonist) GPCRs that can be monitored by levels of intracellular calcium. Using this assay, the Tox21 10K compound library was screened to identify potential TRHR agonists.
Assay Protocol Summary: The TRHR-Hek293 cells were dispensed at 1500cells/4uL/well in 1536-well black-clear bottom plates using a Multidrop dispenser. After the assay plates were incubated at a 37 C/5% CO2 incubator for 18 hours, 4 uL of Dye-Loading Solution was added to each well. The plates were incubated at 37 C for 2 hours. For agonist mode, 23 nL of compounds dissolved in DMSO, positive controls or DMSO only was transferred to the assay plate by a pin tool. The fluorescence intensity in the plates was measured using FDSS 7000EX kinetic plate reader for 3 min at 1 sec intervals. Each test compound was measured at 15 concentrations and in triplicates.
`Cc1ccccc1C(OCCN(C)C)c1ccccc1` (stereo not given) was tested, and the outcome was “inactive”.
`NC(=O)c1cnccn1` was tested, and the outcome was “inactive”.
`CCCN(CCC)S(=O)(=O)c1ccc(C(=O)O)cc1` was tested, and the outcome was “inactive”.
In the case of `Nc1ccc(S(=O)(=O)c2ccc(N)cc2)cc1`, the outcome is reported as “inactive”.
`CC(=O)OCC(COC(C)=O)OC(C)=O` was tested, and the outcome was “inactive”.
In the case of `Cc1noc(NS(=O)(=O)c2ccc(N)cc2)c1C`, the outcome is reported as “inactive”.
`O=C(O)CCCCCCCC(=O)O` was tested, and the outcome was “inactive”.
In the case of `O=c1cc[nH]c(=S)[nH]1`, the outcome is reported as “inactive”.
`NC(=O)c1ccccc1O` was tested, and the outcome was “inactive”.
In the case of `O=C(O)CCCCC(=O)O`, the outcome is reported as “inactive”.
With `O=C(O)c1cccc([N+](=O)[O-])c1` the outcome was “inactive”.
With `CC(O)CO` (stereo not given) the outcome was “inactive”.
For `CC(=O)NS(=O)(=O)c1ccc(N)cc1`, the outcome was “inactive”.
With `O=C(C1CCCCC1)N1CC(=O)N2CCc3ccccc3C2C1` (stereo not given) the outcome was “inactive”.
For `CCCC(CCC)C(=O)O`, the outcome was “inactive”.
In the case of `O=C(O)CS`, the outcome is reported as “inactive”.
In the case of `O=C(O)/C=C\C(=O)O`, the outcome is reported as “inactive”.
For `CC(C)[C@@H]1CC[C@@H](C)C[C@H]1O`, the outcome was “inactive”.
`CCCCOC(=O)CC(CC(=O)OCCCC)(OC(C)=O)C(=O)OCCCC` was tested, and the outcome was “inactive”.
With `COc1ccc2[nH]cc(CCNC(C)=O)c2c1` the outcome was “inactive”.
For `CC(O)C(=O)O` (stereo not given), the outcome was “inactive”.
`Nc1ccn([C@H]2CC[C@@H](CO)O2)c(=O)n1` was tested, and the outcome was “inactive”.
For `NC(=O)NC1NC(=O)NC1=O` (stereo not given), the outcome was “inactive”.
`O=C1CN(/N=C/c2ccc([N+](=O)[O-])o2)C(=O)N1` was tested, and the outcome was “inactive”.
With `C/C=C/c1ccc(OC)cc1` the outcome was “inactive”.
`O=C(O)c1[nH]n(-c2ccc(S(=O)(=O)O)cc2)c(=O)c1N=Nc1ccc(S(=O)(=O)O)cc1` was tested, and the outcome was “inactive”.
`N=C(N)c1ccc(OCCCCCOc2ccc(C(=N)N)cc2)cc1` was tested, and the outcome was “inactive”.
With `OCCc1ccccc1` the outcome was “inactive”.
For `NC(N)=NC(=O)c1nc(Cl)c(N)nc1N`, the outcome was “inactive”.
With `CCCCC(CC)COC(=O)/C=C/c1ccc(OC)cc1` (stereo not given) the outcome was “inactive”.
For `Cc1ccc(S(=O)(=O)NC(=O)NN2CCCCCC2)cc1`, the outcome was “inactive”.
With `Cc1ccc(O)cc1` the outcome was “inactive”.
In the case of `CCOc1ccc(NC(=O)CC(C)O)cc1` (stereo not given), the outcome is reported as “inactive”.
With `CCCCC1C(=O)N(c2ccccc2)N(c2ccccc2)C1=O` the outcome was “inactive”.
In the case of `C1N2CN3CN1CN(C2)C3`, the outcome is reported as “inactive”.
With `COC(=O)[C@H](Cc1ccccc1)NC(=O)[C@@H](N)CC(=O)O` (H-Asp-Phe-OMe) the outcome was “inactive”.
With `CCCCCCCCCCCCCCCC(=O)O` the outcome was “inactive”.
In the case of `Cc1cc(=O)n(-c2ccccc2)n1C`, the outcome is reported as “inactive”.
`CC(O)CN(CCN(CC(C)O)CC(C)O)CC(C)O` (stereo not given) was tested, and the outcome was “inactive”.
`NS(=O)(=O)c1cc(C(=O)O)c(NCc2ccco2)cc1Cl` was tested, and the outcome was “inactive”.
